{"source": "PubChem BioAssay (Tox21)", "note": "Records with an inconclusive call do not appear. Values without a mark were called inactive. Calls come from the whole dose curve; as a rule, active = well fitted activation curve with a large enough effect in the repeat runs; inconclusive = weak or mixed curves; inactive = flat fitted curve, though single readings scatter. % is set by controls: 0 for no effect and ±100 for the full control effect."}
{"assay": "A CellTox Green Cytotoxicity Assay to monitor cytotoxicity in HepG2 cells - 8 hour (AID 1224890); note: nearly all actives have a fitted effect of over 45% in size", "settings": "CellTox Green fluorescence; series mostly up to 76.8 µM; cytotoxicity increase: at the top concentration", "procedure,_shortened": "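HepG2 cells were seeded together with the CellTox Green dye at 600 cells/well, left 5 h at 37 C/5% CO2, then given compounds in DMSO. Fluorescence from dye bound to dead-cell DNA was read repeatedly over 40 h of treatment at 37 C.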"}
{"smiles": "CN(Cc1ccc(C(C)(C)C)cc1)Cc1cccc2ccccc12", "cytotoxicity increase": "22.8% [at 35.3 µM]"}
{"smiles": "COc1ccc(-c2nc3ccc(C4=NNC(=O)CC4C)cc3[nH]2)cc1", "note": "(centres undefined)", "cytotoxicity increase": "-1.43% [at 35.3 µM]"}
{"smiles": "CN1CCC(=C2c3ccccc3Sc3ccccc32)CC1", "cytotoxicity increase": "19% [at 35.3 µM]"}
{"smiles": "CCCCC(=O)OCC(=O)[C@H]1[C@H](C)C[C@H]2[C@@H]3C[C@H](F)C4=CC(=O)C=C[C@]4(C)[C@@]3(F)[C@@H](O)C[C@@]21C", "cytotoxicity increase": "0.342% [at 35.3 µM]"}
{"smiles": "CCn1cc(C(=O)O)c(=O)c2cnc(N3CCNCC3)nc21", "cytotoxicity increase": "2.38% [at 35.3 µM]"}
{"smiles": "COc1cc(C(=O)OCCCN2CCCN(CCCOC(=O)c3cc(OC)c(OC)c(OC)c3)CC2)cc(OC)c1OC", "cytotoxicity increase": "3.21% [at 35.3 µM]"}
{"smiles": "NS(=O)(=O)c1ccc(N2CCCCS2(=O)=O)cc1", "cytotoxicity increase": "0.181% [at 35.3 µM]"}
{"smiles": "CCCCCCCC/C=C\\CCCCCCCC(=O)OCC", "cytotoxicity increase": "5.95%"}
{"smiles": "Nc1cc(C(=O)O)c(O)c(S(=O)(=O)O)c1", "cytotoxicity increase": "0.121%"}
{"smiles": "C/C=C/C(=O)CC", "cytotoxicity increase": "6.47% [at 15.8 µM]"}
{"smiles": "CCN(CC)CCNC(=O)c1cc(Br)c(N)cc1OC", "cytotoxicity increase": "7.08% [at 35.3 µM]"}
{"smiles": "O=C(O)C(S)C(S)C(=O)O", "note": "(centres undefined)", "cytotoxicity increase": "-12.2% [at 35.3 µM]"}
{"smiles": "O=[N+]([O-])c1ccc2[nH]ncc2c1", "cytotoxicity increase": "-5.59%"}
{"smiles": "CCCCCCCCCCO[C@@H]1O[C@H](CO)[C@@H](O)[C@H](O)[C@H]1O", "cytotoxicity increase": "4.79%"}
{"smiles": "CN(C)c1ccc(/C=C/c2ccc([N+](=O)[O-])cc2)cc1", "cytotoxicity increase": "23.9% [at 6.97 µM]"}
{"smiles": "CCO[Si](CCCCl)(OCC)OCC", "cytotoxicity increase": "-3.12%"}
{"smiles": "Nc1ncn([C@H]2C[C@H](O)[C@@H](CO)O2)c(=O)n1", "cytotoxicity increase": "2.9% [at 35.3 µM]"}
{"smiles": "O=C1OC(=O)C2C3C=CC(C3)C12", "note": "(centres undefined)", "cytotoxicity increase": "-8.61%"}
{"smiles": "CCCCCCCCO[C@@H]1O[C@H](CO)[C@@H](O)[C@H](O)[C@H]1O", "cytotoxicity increase": "0.368%"}
